Data published in PubChem BioAssay (NCATS).
Results filed as inconclusive are left out. Calls of active or inactive are those of the source. Calls follow the shape of the dose curve; as a rule, active = well fitted inhibition curve with a large enough effect; inconclusive = small, poorly fitted or top-dose-only effect; inactive = flat fitted curve, though single readings scatter. Numbered stars: 1 amine (or outer) side, 2 acyl side, 3 side chain; on linkers, the order of the positions; unused ones are H or OH. Bridge positions count the residues as written; N and C are the ends. Square brackets hold non-standard residues; d marks the D form. Peptide text beside a SMILES is read from it. I, II: the chains in the order shown. Actinocin(9to1) = Cc1c2oc3c(C)ccc(C(=O)[*:1])c3nc-2c(C(=O)[*:2])c(N)c1=O; NMeV = CN[C@H](C(=O)O)C(C)C; Sar = CNCC(=O)O

Columns and labels:
Experiment in all cases: qHTS profiling for inhibitors of Plasmodium falciparum proliferation (AID 504749); also: nearly all actives have a fitted effect of over 60% in size
Conditions in all cases: P. falciparum in erythrocytes, SYBR Green DNA, 72 h; series mostly up to 28.7 µM
CP256 = test system: CP256
In short: (§1)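 Infected RBCs, 0.3% parasitemia/2.5% Hct final; cpd 72 h, 37 C, 5% CO2; lysis buffer with saponin/triton/SYBR Green I, o/n RT dark; FI 485/535; norm. to artemisinin (0.29 uM) and DMSO.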

CP260 = test system: CP260
In short: as §1

CP262 = test system: CP262
In short: as §1

CP266 = test system: CP266
In short: as §1

CP297 = test system: CP297
In short: as §1

DFO2036 = test system: DFO2036
In short: as §1

DIV14 = test system: DIV14
In short: as §1

DIV17 = test system: DIV17
In short: as §1

Dd2 = test system: Dd2
In short: as §1

CP265 = test system: CP265
In short: as §1

CP268 = test system: CP268
In short: as §1

CP269 = test system: CP269
In short: as §1

CP286 = test system: CP286
In short: as §1

CP291 = test system: CP291
In short: as §1

CP305 = test system: CP305
In short: as §1

CP315 = test system: CP315
In short: as §1

CP325 = test system: CP325
In short: as §1

CP329 = test system: CP329
In short: as §1

CP335 = test system: CP335
In short: as §1

DIV30 = test system: DIV30
In short: as §1

Measured: Potency
Potency is read from the fitted curve at half-maximal effect.

O=C(CCCN1CCC(O)(c2ccc(Br)cc2)CC1)c1ccc(F)cc1
inactive: CP256 | CP262 | CP266 | CP297 | DFO2036
active: CP260 3550 nM | DIV14 5730 nM | DIV17 6420 nM | Dd2 3550 nM

Cc1c(C)n(CCN(C)C)c2ccc(C(=O)OCCN(C)C)cc12
not listed: CP260
inactive: all other assays above

COc1cc(-c2ccc(=O)[nH]n2)ccc1OC(F)F
inactive: CP266 | CP268 | CP286 | CP291 | CP305 | CP325 | DIV14 | Dd2
active: CP256 3160 nM | CP265 316 nM | DFO2036 501 nM

CCN(CCCc1ccccc1)CCCc1ccccc1
inactive: CP256 | CP260 | CP262 | CP266 | CP305 | CP315 | CP329 | DFO2036
active: Dd2 3160 nM

Cc1c2oc3c(C)ccc(C(=O)N[C@@H]4C(=O)N[C@H](C(C)C)C(=O)N5CCC[C@H]5C(=O)N(C)CC(=O)N(C)[C@@H](C(C)C)C(=O)O[C@@H]4C)c3nc-2c(C(=O)N[C@@H]2C(=O)N[C@H](C(C)C)C(=O)N3CCC[C@H]3C(=O)N(C)CC(=O)N(C)[C@@H](C(C)C)C(=O)O[C@@H]2C)c(N)c1=O (I: T[dV]P[Sar][NMeV] / II: T[dV]P[Sar][NMeV]; ester I:1-I:C, II:1-II:C; linker I:N-II:N via Actinocin(9to1))
active: CP256 7.9 nM | CP260 3.5 nM | CP262 3.4 nM | CP266 8.5 nM | CP268 6.7 nM | CP269 6 nM | CP286 3.5 nM | CP291 5.4 nM | CP297 6 nM | CP305 5.4 nM | CP315 7.6 nM | CP325 5.4 nM | CP329 6 nM | CP335 1.9 nM | DFO2036 3.2 nM | DIV14 3.8 nM | DIV17 5.4 nM | DIV30 7.6 nM | Dd2 4.5 nM

COc1cccc2c1C(=O)c1c(O)c3c(c(O)c1C2=O)C[C@@](O)(C(C)=O)C[C@@H]3O[C@H]1C[C@H](N)[C@H](O)[C@H](C)O1
active: CP256 1000 nM | CP260 1120 nM | CP265 2000 nM | CP266 8490 nM | CP268 6010 nM | CP269 4780 nM | CP286 2000 nM | CP291 5360 nM | CP297 7570 nM | CP305 4780 nM | CP315 7570 nM | CP325 8490 nM | CP329 6010 nM | CP335 4780 nM | DFO2036 4470 nM | DIV14 1900 nM | DIV17 1350 nM | DIV30 6750 nM | Dd2 2240 nM

CCN(CC)CCOC(=O)C(c1ccccc1)C1CCCCC1 (stereo not given)
active: DIV14 5360 nM | Dd2 11200 nM
not listed: CP260 | DIV17 | CP268 | CP291 | CP329
inactive: all other assays above

Cc1ccc(O)c2ncccc12
not listed: CP260 | DFO2036 | DIV14 | DIV17 | Dd2 | CP286 | CP335
inactive: all other assays above

CN1CCN(C(c2ccccc2)c2ccccc2)CC1
inactive: CP256 | CP260 | CP262 | CP266 | CP268 | CP286 | CP297 | CP305 | CP315 | DFO2036 | DIV30
